Bioassay records from PubChem BioAssay.
Shown are actives, neighbours in structure and some others; about 0.98% of the full set was active somewhere.
Keap1 Nrf2 FP – disrupts human Keap1 binding to Nrf2 peptide; inhibition, % at 9.4 µM; actives 0.15% (n = 340,000); Keap1 Kelch-Nrf2 peptide fluorescence polarization, 1536-well; Q14145; AID 504523; in the data active means inhibition above about 12%;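 further: human Keap1 Kelch domain with fluorescein labeled Nrf2 9mer peptide probe; 0% = neutral control wells and 100% = peptide positive control; higher means more block of Keap1 binding to Nrf2 peptide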
Target sequence (Q14145 whole entry, looked up, the tested form may be a part): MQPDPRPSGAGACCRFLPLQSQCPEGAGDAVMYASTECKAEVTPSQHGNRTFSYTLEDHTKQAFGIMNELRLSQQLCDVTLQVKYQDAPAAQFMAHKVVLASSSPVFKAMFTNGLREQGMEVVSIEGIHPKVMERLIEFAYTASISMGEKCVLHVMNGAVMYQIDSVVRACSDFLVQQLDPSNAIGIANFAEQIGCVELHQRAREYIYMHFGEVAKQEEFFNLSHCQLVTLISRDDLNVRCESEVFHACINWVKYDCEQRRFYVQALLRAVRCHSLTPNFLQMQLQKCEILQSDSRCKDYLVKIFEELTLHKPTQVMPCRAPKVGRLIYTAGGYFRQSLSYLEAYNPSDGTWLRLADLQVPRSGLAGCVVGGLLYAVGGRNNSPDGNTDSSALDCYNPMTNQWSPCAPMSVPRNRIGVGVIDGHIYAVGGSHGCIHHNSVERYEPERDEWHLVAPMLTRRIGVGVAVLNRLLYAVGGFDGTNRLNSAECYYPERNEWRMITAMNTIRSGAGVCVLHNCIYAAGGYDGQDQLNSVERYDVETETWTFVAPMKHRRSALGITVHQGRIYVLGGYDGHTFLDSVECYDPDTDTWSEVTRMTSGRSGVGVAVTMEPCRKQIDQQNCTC
cardiac RTF act – increases calcium sensitivity of human cardiac regulated thin filaments | P19429+P45379 | IANBD-labeled TnC RTF fluorescence at EC20 calcium; 0% EC20 calcium, 100% full calcium | activation, % at 7.2 µM | actives 0.24% (n = 340,000) | AID 493008;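 active means activation above the mean over all tested compounds plus 3 SD, cut at about 30% in these data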;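 further: rise in fluorescence read as greater calcium sensitivity of cardiac thin filaments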
C-LANA FP – blocks KSHV LANA C-terminal domain binding to DNA. actives 0.078% (n = 340,000). inhibition, % at 9 µM. MBP-C-LANA/FAM-LBS DNA binding, fluorescence polarization. AID 504423;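 active means highest replicate inhibition at or above 60% at 9 µM, even if other replicates fall short; inactive means all replicates below 60% inhibition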;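 further: 0% = neutral control wells and 100% = 4 µM acridine orange control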
LANA-H2B inh – blocks KSHV LANA binding to histone H2A/H2B. Q9QR71. cell-free LANA-H2A/H2B peptide, fluorescence polarization. inhibition, % (concentration not given with the values). actives 0.6% (n = 320,000). AID 2629; in the data active means inhibition mostly above about 10%, no sharp cut-off; inactive means mostly below about 6.7%
Cardiac RTF inh – cardiac RTF calcium desensitization. P19429+P45379. AID 493244. IANBD-labeled cardiac RTF, Ca2+ fluorescence. inhibition, % at 7.15 µM. actives 0.12% (n = 340,000);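 active means inhibition above the mean inhibition of all tested compounds plus 3 SD, cut at about 17% in these data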;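 further: assay run at fixed EC70 calcium of 1.6 mM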
Starred values were filed as active, the others as inactive.

What do the screens show for `O=C(CCN1CCCCC1)Nc1ccc(Br)cc1C(=O)c1ccccc1`?
Keap1 Nrf2 FP: 0; cardiac RTF act: -4; C-LANA FP: 1; LANA-H2B inh: 19*; Cardiac RTF inh: 0

What do the screens show for `COc1cc(CNCCc2ccc3c(c2)OCO3)ccc1O`?
Keap1 Nrf2 FP: -7; cardiac RTF act: 0; C-LANA FP: -1; LANA-H2B inh: -1; Cardiac RTF inh: -4

What do the screens show for `Cc1ccc(-n2c(O)c(C=NCCCn3ccnc3)c(=O)[nH]c2=O)cc1`?
Keap1 Nrf2 FP: -3; cardiac RTF act: 0; C-LANA FP: -1; LANA-H2B inh: 13*; Cardiac RTF inh: 4

What do the screens show for `N#Cc1ccc(Cn2cc(C=O)c3ccccc32)cc1`?
Keap1 Nrf2 FP: -1; cardiac RTF act: 0; C-LANA FP: -3; LANA-H2B inh: 2; Cardiac RTF inh: -4

Results for OC1(c2ccccc2)CCNC2CCCCC21 (centres undefined) ?
Keap1 Nrf2 FP: 3; cardiac RTF act: -2; C-LANA FP: 4; LANA-H2B inh: 1; Cardiac RTF inh: 5

What do the screens show for `O=c1[nH]c(O)c(C=NCCc2ccccc2)c(=O)[nH]1`?
Keap1 Nrf2 FP: 0; cardiac RTF act: 4; C-LANA FP: 1; LANA-H2B inh: 0; Cardiac RTF inh: -1

What do the screens show for `Cc1cc(C)c(Cn2c(C(=O)O)c(C=O)c3ccccc32)c(C)c1`?
Keap1 Nrf2 FP: -69; cardiac RTF act: 64*; C-LANA FP: -8; LANA-H2B inh: -3; Cardiac RTF inh: -62

What do the screens show for `O=C1NC(=O)N(c2ccccc2F)C(=O)/C1=C/c1cn(CC(=O)N2CCOCC2)c2ccccc12`?
LANA-H2B inh: 2

Results for Cn1cc(C=C(C#N)C#N)c2ccccc21 ?
Keap1 Nrf2 FP: 53*; cardiac RTF act: 28; C-LANA FP: 56; LANA-H2B inh: active; Cardiac RTF inh: -44

How did C[C@@H]1C(=O)O[C@H]2[C@H](O)[C@]34[C@@H]5OC(=O)[C@]3(OC3OC(=O)[C@H](O)C34[C@H](C(C)(C)C)[C@@H]5O)[C@@]12O (some centres undefined) do in these assays?
Keap1 Nrf2 FP: 0; cardiac RTF act: 0; C-LANA FP: -1; Cardiac RTF inh: -11

Results for Cc1ccc(S(=O)(=O)N2CCCC(C(=O)N3CCC4(CC3)OCCO4)C2)cc1 (centres undefined) ?
Keap1 Nrf2 FP: 1; cardiac RTF act: -3; C-LANA FP: -1; LANA-H2B inh: -1; Cardiac RTF inh: 2

How did CC1=C(N2CC2)C(=O)C(CO)=C(N2CC2)C1=O do in these assays?
Keap1 Nrf2 FP: -3; cardiac RTF act: -5; C-LANA FP: 3; Cardiac RTF inh: -10

How did CCCCCCn1c(=O)c(C(=O)Nc2nc(CC(=O)OCC)cs2)c(O)c2ccccc21 do in these assays?
Keap1 Nrf2 FP: 3; cardiac RTF act: 0; C-LANA FP: 1; LANA-H2B inh: 7; Cardiac RTF inh: -3

How did OC12CCCCC1C(c1ccccc1)NCC2 (centres undefined) do in these assays?
Keap1 Nrf2 FP: 1; cardiac RTF act: 210*; C-LANA FP: -1; LANA-H2B inh: -10; Cardiac RTF inh: 3

How did CSCCC(N=Cc1c(O)n(-c2ccc(Br)cc2)c(=O)[nH]c1=O)C(=O)OC(C)(C)C (centres undefined) do in these assays?
Keap1 Nrf2 FP: -2; cardiac RTF act: 4; C-LANA FP: 0; LANA-H2B inh: 0; Cardiac RTF inh: -6

Results for COc1ccc(N2C(=O)NC(=O)/C(=C\c3cn(C)c4ccccc34)C2=O)cc1 ?
Keap1 Nrf2 FP: 4; cardiac RTF act: 523*; C-LANA FP: 35; LANA-H2B inh: 6; Cardiac RTF inh: -475

How did C[C@@H]1NCCc2cc(O)c(O)cc21 do in these assays?
Keap1 Nrf2 FP: -3; cardiac RTF act: 5; C-LANA FP: -1; LANA-H2B inh: 2; Cardiac RTF inh: 3

How did Cc1cc(Cl)ccc1OC(C)C(=O)O (centres undefined) do in these assays?
Keap1 Nrf2 FP: 1; cardiac RTF act: 5; C-LANA FP: 3; LANA-H2B inh: 2; Cardiac RTF inh: 20*

What do the screens show for `Cc1ccc(N)c(C)c1`?
Keap1 Nrf2 FP: 3; cardiac RTF act: -4; C-LANA FP: 1; LANA-H2B inh: 37*; Cardiac RTF inh: 2

What do the screens show for `CC1(C)C(=O)C=C[C@]2(C)[C@H]3CC[C@@]4(C)[C@H](c5ccoc5)OC(=O)[C@H]5O[C@]54[C@]3(C)[C@H](O)C[C@@H]12`?
LANA-H2B inh: -1

Results for CCOc1ccccc1CN1C2CCC1CC(c1ccc(C)cc1)C2 (centres undefined) ?
Keap1 Nrf2 FP: -2; cardiac RTF act: 3; C-LANA FP: 1; LANA-H2B inh: 5; Cardiac RTF inh: 1

What do the screens show for `C1CCC(NC2CCCCC2)CC1`?
Keap1 Nrf2 FP: -4; cardiac RTF act: 4; C-LANA FP: 0; LANA-H2B inh: 141*; Cardiac RTF inh: -11

What do the screens show for `COc1cccc(N2C(=O)/C(=C/c3ccc(C)o3)C(=O)NC2=S)c1`?
Keap1 Nrf2 FP: -13; cardiac RTF act: 2; C-LANA FP: 1; LANA-H2B inh: -5; Cardiac RTF inh: -8

What do the screens show for `Cc1ccccc1N1C(=O)NC(=O)/C(=C\c2cc(Br)c(N3CCOCC3)o2)C1=O`?
Keap1 Nrf2 FP: -205; cardiac RTF act: 64*; C-LANA FP: -39; LANA-H2B inh: -36; Cardiac RTF inh: -51

How did CS(=O)(=O)Nc1ccc(Cc2noc(-c3ccc4[nH]cc(CCN)c4c3)n2)cc1 do in these assays?
LANA-H2B inh: 1

What do the screens show for `O=C1NC(=S)N(c2ccccc2)C(=O)/C1=C/c1ccco1`?
Keap1 Nrf2 FP: 0; cardiac RTF act: -6; C-LANA FP: 88*; LANA-H2B inh: 5; Cardiac RTF inh: -3

What do the screens show for `Cc1cccc(-n2c(O)c(/C=C3/C(c4ccccc4)=Nc4ccccc43)c(=O)[nH]c2=O)c1`?
Keap1 Nrf2 FP: -4; cardiac RTF act: -1; C-LANA FP: 1; LANA-H2B inh: 86*; Cardiac RTF inh: -14

How did Cc1ccccc1N do in these assays?
Keap1 Nrf2 FP: -4; cardiac RTF act: -4; C-LANA FP: 0; LANA-H2B inh: -1; Cardiac RTF inh: 2

Results for CCOc1ccc(N2C(=O)/C(=C/c3ccco3)C(=O)NC2=S)cc1 ?
Keap1 Nrf2 FP: -2; cardiac RTF act: -40; C-LANA FP: 20; LANA-H2B inh: 6; Cardiac RTF inh: 56*

What do the screens show for `CCCOc1ccc(C(C)=O)cc1Cc1c(O)[nH]c(=S)[nH]c1=O`?
Keap1 Nrf2 FP: -3; cardiac RTF act: -3; C-LANA FP: -3; LANA-H2B inh: 16*; Cardiac RTF inh: -4

How did CCCCn1c(O)c(C(C)=NCc2ccco2)c(=O)[nH]c1=O do in these assays?
Keap1 Nrf2 FP: -3; cardiac RTF act: -5; C-LANA FP: -1; LANA-H2B inh: -4; Cardiac RTF inh: 1

What do the screens show for `O=C1NC(=S)SC1=Cc1ccc(N(CCCl)CCCl)cc1`?
Keap1 Nrf2 FP: -46; cardiac RTF act: 94*; C-LANA FP: -23; Cardiac RTF inh: -76

Results for CCOC(=O)c1sc(/N=C/c2c(O)n(-c3ccccc3)c(=O)[nH]c2=O)c(C#N)c1C ?
Keap1 Nrf2 FP: -21; cardiac RTF act: 7; C-LANA FP: -1; LANA-H2B inh: -5; Cardiac RTF inh: 3
